CHRM1 PAM – positive allosteric modulators of human M1 muscarinic receptor. P11229. CHO-K1 hM1, Fluo-8 calcium fluorescence, ACh EC20; 0% = ACh EC20, 100% = maximal ACh. activation, % at 3 µM. 360,000 compounds, 0.088% hits. AID 588819; in the data active = activation above about 19%, passing the limit was not always enough
Target sequence (P11229 whole entry, looked up): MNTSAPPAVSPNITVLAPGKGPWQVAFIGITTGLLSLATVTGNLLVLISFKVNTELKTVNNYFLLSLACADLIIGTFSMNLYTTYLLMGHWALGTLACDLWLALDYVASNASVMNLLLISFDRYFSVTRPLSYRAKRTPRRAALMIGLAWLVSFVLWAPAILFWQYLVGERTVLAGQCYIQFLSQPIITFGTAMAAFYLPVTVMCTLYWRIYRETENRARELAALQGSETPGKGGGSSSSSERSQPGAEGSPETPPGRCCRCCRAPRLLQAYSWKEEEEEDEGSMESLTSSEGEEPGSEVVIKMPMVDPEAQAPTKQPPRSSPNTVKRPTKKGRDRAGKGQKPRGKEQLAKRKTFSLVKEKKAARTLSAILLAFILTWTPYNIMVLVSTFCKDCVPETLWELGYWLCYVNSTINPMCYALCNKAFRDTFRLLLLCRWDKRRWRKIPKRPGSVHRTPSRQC
CHO-K1 Ca antag – nonselective inhibitor or artifact in parental CHO-K1 cells. ATP-induced calcium, Fluo-8 fluorescence. inhibition, % at 3 µM. 360,000 compounds, 0.6% hits;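 active = inhibition above a per-plate cutoff, the plate's mean sample inhibition plus 3 SD, cut at about 24% in these data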;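 note: 0% = DMSO plus EC80 ATP and 100% = DMSO alone without ATP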
CHRM1 antagonist – blocks human M1 muscarinic receptor | P11229 | CHO-K1 hM1, Fluo-8 calcium fluorescence, ACh EC80 antagonist | AID 588852 | inhibition, % at 3 µM | 360,000 compounds, 1.3% hits;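 active = percent inhibition above its own plate's cutoff, namely the mean of that plate's compound wells plus 3 SD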;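 note: peak over basal fluorescence ratio during 140 s after agonist addition; 0% = ACh EC80 plus DMSO and 100% = DMSO alone without agonist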
M1 ag parental – counter-screen for M1 agonists: effect in parental CHO-K1 cells. AID 602248. activation, % at 3 µM. Fluo-8 calcium fluorescence; scaled to maximal ATP response, vehicle zero. 360,000 compounds, 0.48% hits; in the data active = activation above about 15%;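 note: untransfected CHO-K1 host cells lacking M1 receptor as counterscreen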
M1 ag – activates human CHRM1 receptor. 360,000 compounds, 0.33% hits. activation, % at 3 µM. P11229. CHO-K1 hM1, Fluo-8 calcium fluorescence, agonist mode; 0% DMSO, 100% acetylcholine EC100;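 active = activation above the run's mean compound activation plus 3 SD, cut at about 16% in these data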;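 note: peak over basal fluorescence ratio within a 140 s kinetic read after compound addition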
M1 PAM parental – M1 PAM counterscreen hit in parental CHO-K1 cells | ATP EC20, Fluo-8 calcium fluorescence; 0% at ATP EC20, 100% at ATP max | activation, % at 3 µM | 360,000 compounds, 0.02% hits;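 active = activation above the run cutoff, the mean activation of all test compounds plus 3 SD, cut at about 40% in these data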;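 note: peak over basal fluorescence ratio in a 140 s read after ATP addition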
Active calls of the source: *; x = no result shown. Shown are actives, neighbours in structure and some others; about 2.3% of the full set was active somewhere.

SMILES | CHRM1 PAM | CHO-K1 Ca antag | CHRM1 antagonist | M1 ag parental | M1 ag | M1 PAM parental
CCN(CC)CCCOC(=O)C(OC)(c1ccccc1)c1ccccc1 | -36 | -6 | 99* | 0 | -12 | 3
CCCCOC(=O)c1ccccc1C(=O)OCCCC | -3 | -7 | 9 | 0 | -4 | 13
Cc1cccc(CN2CCCC(C(=O)c3ccc(C(F)(F)F)cc3)C2)n1 (stereo not given) | -29 | 10 | 24 | 0 | -12 | -10
COc1ccc(N2C(=O)NC(=O)/C(=C\c3cn(C)c4ccccc34)C2=O)cc1 | 0 | 42* | 1 | 32* | -2 | 37
CC(=O)NNC(=O)CN1C(=O)CN=C(c2ccccc2)c2cc(Br)ccc21 | 10 | 5 | -11 | 0 | -1 | -11
COc1cccc(C(=O)C2CCCN(Cc3cccc(C)n3)C2)c1 (stereo not given) | -30 | 7 | 27* | 0 | -12 | -3
C[C@H]1OC[C@@H](C[N+](C)(C)C)O1 | -10 | -1 | 83* | 2 | 121* | 11
CC1(C)CSC(Nc2ccc(F)c(Cl)c2)=N1 | -6 | 1 | 1 | 2 | -4 | 1
O=[N+]([O-])c1ccc(N2CCCNCC2)c2ncccc12 | -24 | -7 | 82* | 1 | -7 | 13
CCC1(C(=O)c2ccc(C)cc2)C2c3ccccc3OC(=O)C21C(=O)O (stereo not given) | 6 | -20 | -12 | 1 | -2 | 14
COc1cc(OC)c([C@H]2C=C(C)[C@H]3C[C@@H]2C3(C)C)c(OC)c1 | 9 | -22 | -11 | 0 | -4 | 10
CN1CCN(c2ccc([N+](=O)[O-])cc2Cl)CC1 | 1 | -4 | 2 | 1 | -4 | -7
COc1ccc(-[n+]2c(-c3ccccc3)cc(-c3ccc(C)cc3)cc2-c2ccccc2)cc1 | -30 | 14 | 86* | 13 | -6 | 2
C=C1N2CCC(CC2)C1(O)c1ccc(C)c(C)c1 (stereo not given) | -22 | 6 | 72* | 0 | -4 | -17
CC(C)NC(=O)Cn1cc(C(=O)c2ccccc2F)c2ccccc21 | 11 | 9 | -10 | 0 | -1 | -4
Cn1nnc(CC[N+](C)(C)C)n1 | -22 | 11 | 77* | 15* | 73* | -1
Cc1cc(-c2ccccc2)cc(-c2ccccc2)[n+]1CCc1ccccc1 | -25 | 12 | 60* | 1 | -10 | 12
O=[N+]([O-])c1cc(Cl)c(Cl)cc1Cl | -14 | -17 | 22* | 0 | -1 | 3
COc1ccc(-n2c(O)c(/C=C/C=Nc3ccccc3)c(=O)[nH]c2=O)cc1 | -11 | 17 | 17 | 23* | 22* | -17
Cc1ccc(OCC(=O)N2CCN(Cc3ccc4c(c3)OCO4)CC2)cc1 | 5 | 30* | -4 | 0 | -12 | -18
O=c1[nH]c(=S)n(Cc2ccc(F)cc2)c(O)c1/C=N/N1CCCCC1 | -9 | -3 | 14 | 1 | 27* | 12
CC1OC(C[N+](C)(C)C)CC1O (stereo not given) | -13 | 4 | 88* | 7 | 114* | 10
O=C(NCC1=C(c2ccc3ccccc3c2)C[C@@H]2CC[C@H]1N2Cc1ccco1)c1ccncc1 | -24 | 9 | 25 | 0 | -11 | -13
COC(=O)C1=C(c2cccc(OCc3ccccc3)c2)C[C@@H]2CC[C@H]1N2C(=O)NCc1ccc(N(C)C)cc1 | 3 | -19 | 3 | -1 | -10 | 14
Cc1cc(C)n(-c2ccc(NN=C(C#N)C#N)cc2)n1 | -9 | 14 | 16 | 21* | 9 | -1
SMILES | CHRM1 PAM | CHO-K1 Ca antag | CHRM1 antagonist | M1 ag parental | M1 ag | M1 PAM parental
c1ccc(CNC2CN3CCC2CC3)cc1 (stereo not given) | -28 | -4 | 59* | 0 | -9 | 5
CC1CCCN(C(=O)CCl)C1 (stereo not given) | 9 | -11 | -5 | 1 | -4 | 33
CCOC(=O)[C@]12Cc3ccc(C)cc3[C@H]1N(C1CCCCC1)C(=O)c1cc(OC)ccc12 | x | 1 | x | 2 | x | 14
CCCCCCn1c(=O)c(C(=O)Nc2c(C)n(C)n(-c3ccccc3)c2=O)c(O)c2ccccc21 | 7 | -12 | -10 | 0 | -6 | 9
NC(=O)c1cc(N2CC2)c([N+](=O)[O-])cc1[N+](=O)[O-] | -1 | -5 | -22 | 0 | -2 | 24
C[C@H]1CC[C@@H]2N(C1)C[C@H]1[C@@H]3C[C@H]4[C@@H](CC(=O)[C@H]5C[C@@H](O)CC[C@@]54C)[C@@H]3CC[C@H]1[C@]2(C)O | -28 | -6 | 86* | 0 | -10 | -5
C1CCC2CCCCC2C1 (stereo not given) | 3 | -6 | -6 | 0 | -1 | -8
O=c1[nH]c(=O)n(Cc2ccccc2)c(O)c1C=NCCN1CCNCC1 | -28 | -13 | 33* | 0 | -12 | 2
CC(=NCCO)c1c(O)n(C2CCCCC2)c(=O)[nH]c1=O | 4 | -13 | -1 | 0 | -2 | 16
COc1c(C)cc(C(=O)C2CCCN(Cc3cccc(C)n3)C2)cc1C (stereo not given) | -30 | -8 | 33* | 1 | -12 | 20
O=c1[nH]c(=S)n(-c2ccccc2Cl)c(O)c1C=NCCN1CCNCC1 | -13 | -9 | 26 | 3 | 39* | 5
CCCCCSc1cc(OC)c(CCNC)cc1OC | -20 | 8 | 36* | 1 | -8 | -6
CC(C)Cc1nnc(NC(=O)CCC(=O)N2CCN(CCOC(c3ccccc3)c3ccccc3)CC2)s1 | -4 | -12 | -5 | 0 | -9 | 19
C=CCn1c(O)c(C(C)=NCCN2CCN(C(=S)NC)CC2)c(=O)[nH]c1=O | 4 | -9 | -6 | 1 | -6 | 15
CN(CCc1nnc(N)s1)[N+](=O)[O-] | 10 | -18 | -11 | 1 | -3 | 12
FC(F)(F)c1ccccc1CCN1CCNCC1 | 7 | -9 | -7 | 0 | -8 | 19
COC(=O)Cn1cc(/C=C2\C(=O)NC(=O)N(c3ccc(OC)cc3)C2=O)c2ccccc21 | -2 | -5 | 9 | 3 | -3 | 10
Cc1nc2ccc(Br)cc2c(=O)n1-c1ccc([N+](=O)[O-])c(C(F)(F)F)c1 | -13 | 19 | 36* | 13 | 5 | -11
O=C(NCC1=C(c2ccc3ccccc3c2)C[C@@H]2CC[C@H]1N2Cc1ccco1)c1ccc([N+](=O)[O-])cc1 | -29 | -6 | 43* | 2 | -8 | 17
C[C@]12CC[C@@H](O)CC1=CCC1C2CC[C@@]2(C)C1CC[C@@H]2N (stereo not given in full) | -20 | -8 | 26* | 1 | -9 | 7

Bioassay records deposited in PubChem BioAssay by The Scripps Research Institute Molecular Screening Center.
